# Measured values from PubChem BioAssay (EPA / NIEHS).
# Calls of active or inactive are those of the source. Rule for the calls: active = hit-call score of the fitted dose curve at least 0.9, where 1 is the maximum; inactive = score below 0.9.
# Experiment: ATG_RORE_CIS: Attagene CIS-FACTORIAL HepG2 Assay for human RAR-related Orphan Receptor Element (RORE) (AID 2282959)
# Details: HepG2 Attagene cis-factorial RORE reporter, mRNA; actives raise or lower the signal
# Method: ATG_CIS is a cell-based, multiplexed-readout assay that uses HepG2, a human liver cell line, with measurements taken at 24 hours after chemical dosing in a 24-well plate.ATG_RORE_CIS is one of 52 assay component(s) measured or calculated from the ATG_CIS assay. It is designed to make measurements of mRNA induction, a form of inducible reporter, as detected with fluorescence intensity signals by Reverse transcription polymerase chain reaction (RT-PCR) and Capillary electrophoresis technology.Data from the assay component ATG_RORE_CIS was analyzed into 1 assay endpoint. This assay endpoint, ATG_RORE_CIS, was analyzed with bidirectional fitting relative to DMSO as the negative control and baseline of activity. Using a type of inducible reporter, measures of mRNA for gain or loss-of-signal activity can be used to understand the reporter gene at the transcription factor-level as they relate to the gene RORA and RORB and RORC. Furthermore, this assay endpoint can be referred to as a primary readout, because this assay has produced multiple assay endpoints where this one serves a reporter gene function. To generalize the intended target to other relatable targets, this assay endpoint is annotated to the nuclear receptor intended target family, where the subfamily is orphan.
# Human liver HepG2 cells are transiently transfected with multiple reporter transcription units (MRTUs) in 6-well plates using FuGene 6 reagent (Roche; 3 ml FuGene/1 mg DNA). The MRTU constructs are regulated by a cis-regulating element (promoter). […] A major difference between the CIS and TRANS system is that in CIS activities of endogenous TFs are measured, whereas the TRANS assay evaluates changes in activities of exogenous, chimeric NR-Gal4 proteins. […] At the end of 24 hour incubation, total RNA was isolated using TriZol reagent (Invitrogen). The isolated RNA is then reverse-transcribed using oligo(dT) primer and Mo-MLV reverse transcriptase (Invitrogen) with DNAse I (Ambion) treatment for 30 min. The one-tenth of the produced cDNA was amplified by PCR using Taq DNA polymerase (Invitrogen) and two reporter sequence-specific primers. The PCR products were fluorescently labeled by primer extension with 6-arboxyfluorescein (6-FAM) 5'-labeled reporter sequence-specific primer (2 min at 95 C, 20 s at 68 C and 10 min at 72 C) and these products were digested with 5U of HpaI (New England Biolabs) for 2h at 37 C. The fragments were purified using Qiaquick PCR columns (Qiagen), analyzed on an ABI 3130xL genetic analyzer (Applied Biosystems) with peak positions identified by using a set of X-rhodamine (ROX)-labeled MapMarker1000 molecular weight standards (BioVentures). The raw capillary electrophoresis data was processed using Attagraph software (Attagene).
SMILES,outcome,AC50
C=C1C2CCC(C2)C1(C)C (stereo not given),inactive,
O=C(O)C(c1ccc(Cl)cc1)c1ccc(Cl)cc1,inactive,
O=CC1CC1,inactive,
N#[N+]c1ccc2c(S(=O)(=O)[O-])cccc2c1O,inactive,
CCCC(C)CCC(C)=O (stereo not given),inactive,
O=C1CCCCCN1SSN1CCCCCC1=O,inactive,
C=CC(=O)OCCC(=O)O,inactive,
COC(=O)c1sccc1S(N)(=O)=O,inactive,
C1=Cc2ccccc2C1,inactive,
CC=CCO,inactive,
O=C1CCCCCCCCCCCCCCCO1,inactive,
Cn1c([N+](=O)[O-])cnc1COC(N)=O,inactive,
CCOCC(=O)O,inactive,
CC(C)CC(O)Cc1ccccc1 (stereo not given),inactive,
COc1c2ccoc2cc2oc(=O)ccc12,inactive,
CCC(=O)Oc1ccc(/C(CC)=C(\CC)c2ccc(OC(=O)CC)cc2)cc1,inactive,
C=C(C)C(=O)OCCO,inactive,
Cc1ccc([N+](=O)[O-])cc1S(=O)(=O)O,inactive,
Nc1ccc(-c2ccc(F)cc2)cc1,inactive,
C=C(C)C(=O)OCCOc1ccccc1,inactive,

SMILES,outcome,AC50
COc1ccc(C(Cl)=C(c2ccc(OC)cc2)c2ccc(OC)cc2)cc1,inactive,
O=S(=O)(O)CC(O)CCl (stereo not given),inactive,
N=c1ccn2c(n1)O[C@H]1[C@H](O)[C@@H](CO)O[C@H]12,inactive,
CCCCC(CC)COC(=O)c1ccccc1O (stereo not given),inactive,
CCCCCCCCCCCCCCCC[N+](C)(C)CC,,8.95 µM (active)
O=S1(=O)OC(c2ccc(O)cc2)(c2ccc(O)cc2)c2ccccc21,inactive,
CCCCCCCCO[C@@H]1O[C@H](CO)[C@@H](O)[C@H](O)[C@H]1O,inactive,
Cc1oncc1C(=O)Nc1ccc(C(F)(F)F)cc1,inactive,
CCc1nccnc1C,inactive,
CC(C)=CCCC(C)C=O (stereo not given),inactive,
COC(=O)c1ccc2cc(C(=O)OC)ccc2c1,inactive,
CC(C)(C)C(=O)C=Cc1ccc(Cl)cc1,inactive,
CC(=O)Nc1nnc(S(N)(=O)=O)s1,inactive,
CCOc1nc(F)cc2nc(S(=O)(=O)Nc3c(Cl)cccc3C(=O)OC)nn12,inactive,
CCOC(=O)c1ccccc1C(=C1C=C(Br)C(=O)C(Br)=C1)c1cc(Br)c(O)c(Br)c1,inactive,
CN(C)c1ccc(N=Nc2ccccc2C(=O)O)cc1,inactive,
C/C=C\C/C=C/CCCCCCCCOC(C)=O,inactive,
CC(=O)[C@H]1[C@H](C#N)C[C@H]2[C@@H]3CC=C4C[C@@H](O)CC[C@]4(C)[C@H]3CC[C@@]21C,inactive,
O=Nc1ccc(O)cc1,inactive,
CCOC(F)(F)C(F)(F)C(F)(F)C(F)(F)F,inactive,
